Unmarked numbers belong to inactive results. Records with an inconclusive call do not appear. Calls of active or inactive are those of the source. Unless noted, calls follow the shape of the dose curve; as a rule, active = well fitted curve in the direction sought with a large enough effect; inconclusive = small, poorly fitted or top-dose-only effect, or another doubt; inactive = no such curve, though single readings can be large; an effect the other way counts as inactive or inconclusive.
Columns and labels:
[1] = target: Lysosomal acid glucosylceramidase (Homo sapiens) (UniProt P04062); experiment: Glucocerebrosidase-p2 (AID 348; in the data active = potency below about 10 µM; also: potency is read from the fitted curve at half-maximal effect); settings: purified GBA, blue fluorogenic substrate, 40 min
Lysosomal acid glucosylceramidase (Homo sapiens), sequence (P04062 whole entry, looked up): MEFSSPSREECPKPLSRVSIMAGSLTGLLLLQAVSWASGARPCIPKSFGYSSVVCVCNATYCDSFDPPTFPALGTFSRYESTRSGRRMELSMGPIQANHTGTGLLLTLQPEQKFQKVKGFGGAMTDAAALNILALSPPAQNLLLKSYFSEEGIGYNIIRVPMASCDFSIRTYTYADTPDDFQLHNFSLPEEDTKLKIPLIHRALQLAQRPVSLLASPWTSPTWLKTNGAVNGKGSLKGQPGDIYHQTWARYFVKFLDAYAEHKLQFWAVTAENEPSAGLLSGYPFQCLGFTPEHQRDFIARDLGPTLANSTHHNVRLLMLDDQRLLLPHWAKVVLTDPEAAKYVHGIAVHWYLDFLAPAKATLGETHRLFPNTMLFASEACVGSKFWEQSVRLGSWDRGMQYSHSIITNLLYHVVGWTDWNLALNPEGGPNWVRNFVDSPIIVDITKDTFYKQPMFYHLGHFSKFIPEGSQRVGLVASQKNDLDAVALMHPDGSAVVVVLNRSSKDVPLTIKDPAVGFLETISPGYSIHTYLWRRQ
Outline: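 Compounds titrated from 0.6 nM upwards against 0.2 nM enzyme in pH 5.9 citric acid/KH2PO4, taurocholate, tween-20; blue fluorogenic substrate 80 uM, 40 min room temperature, stopped and read Ex 365/Em 440 for AC50.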

[2] = AP1 Signaling Pathway (AID 357; active = well fitted curve in either direction with a large enough effect, not every such curve was filed as active; also: % is scaled to controls: 0 for no effect and ±100 for the full control effect); settings: ME-180 AP-1-bla reporter, EGF-induced, beta-lactamase ratio, 5 h; at 7.69 µM (top of the series) unless noted
Outline: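 ME-180 cells with beta-lactamase reporter under AP-1 response element, stimulated with EC50 EGF; compounds tested in titration series, 5 h at 37 °C. CCF4 substrate added 2.5 h at room temperature; 460/530 nm emission ratio gave %activity and AC50.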

[3] = target: Cytochrome P450 1A2 (Homo sapiens) (UniProt P05177); experiment: p450-cyp1a2 (AID 410; calls by dose curve; also: potency is read from the fitted curve at half-maximal effect)
Cytochrome P450 1A2 (Homo sapiens), sequence (P05177 whole entry, looked up): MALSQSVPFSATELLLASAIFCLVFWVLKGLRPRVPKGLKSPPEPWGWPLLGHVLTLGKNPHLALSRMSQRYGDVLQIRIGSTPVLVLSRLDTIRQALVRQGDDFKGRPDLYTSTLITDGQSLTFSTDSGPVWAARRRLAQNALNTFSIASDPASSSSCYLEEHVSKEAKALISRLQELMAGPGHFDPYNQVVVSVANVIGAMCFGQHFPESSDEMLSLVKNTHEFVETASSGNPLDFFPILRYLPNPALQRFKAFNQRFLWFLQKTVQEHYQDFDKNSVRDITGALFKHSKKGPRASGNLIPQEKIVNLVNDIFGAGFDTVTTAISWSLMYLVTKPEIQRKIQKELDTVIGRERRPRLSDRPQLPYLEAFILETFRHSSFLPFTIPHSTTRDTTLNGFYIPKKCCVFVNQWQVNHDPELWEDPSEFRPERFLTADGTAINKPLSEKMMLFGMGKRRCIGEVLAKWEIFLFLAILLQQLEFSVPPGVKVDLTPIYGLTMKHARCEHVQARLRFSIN
Outline: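 20nM CYP1A2 with 100uM Luciferin-ME (at Km) in 100mM KPO4; compound preincubated 10 min, NADPH regeneration added, 60 min at room temperature. Luciferin quantified by luminescence after detection reagent; normalized to 57 uM furafylline.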

[4] = NFAT Signaling Pathway (AID 444; active = well fitted curve in either direction with a large enough effect, not every such curve was filed as active;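 also: carbachol stimulus at about its EC50 of 1 µM final; % is scaled to controls: 0 for no effect and ±100 for the full control effect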); settings: Jurkat NFAT-bla M1, carbachol, beta-lactamase ratio, 5 h; at 7.69 µM (top of the series) unless noted
Outline: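 Jurkat cells carrying an NFAT-driven β-lactamase reporter and co-transfected muscarinic M1 receptor were treated with compound plus carbachol (1 uM final, an EC50 level) for 5 h at 37 °C. CCF4 loading followed for 1 h at RT; 460/530 nm ratio gave %activity.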

[5] = Stat Signaling Pathway (AID 446; active = well fitted curve in either direction with a large enough effect, not every such curve was filed as active;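 also: ME-180 cervical cancer cells given 40 pM IL-6 alongside compound; SIE-controlled beta-lactamase reporter measured as 460/530 nm FRET emission ratio; % is scaled to controls: 0 for no effect and ±100 for the full control effect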)
Outline: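 Screening format detects activators and inhibitors alike: ME-180 SIE-bla cells stimulated at 40 pM IL-6 for 5 hrs with compound, then dual-emission beta-lactamase read at 405 nm excitation.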

[6] = target: Glucocorticoid receptor (Homo sapiens) (UniProt P04150); experiment: GR-GFP Redistribution (AID 450;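 active = compounds whose dose series gives a full or clear partial fitted curve of increased nuclear translocation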; also: potency is read from the fitted curve at half-maximal effect); settings: U2OS GR-GFP nuclear translocation, laser cytometry, 2 h
Glucocorticoid receptor (Homo sapiens), sequence (P04150 whole entry, looked up, the tested form may be a part): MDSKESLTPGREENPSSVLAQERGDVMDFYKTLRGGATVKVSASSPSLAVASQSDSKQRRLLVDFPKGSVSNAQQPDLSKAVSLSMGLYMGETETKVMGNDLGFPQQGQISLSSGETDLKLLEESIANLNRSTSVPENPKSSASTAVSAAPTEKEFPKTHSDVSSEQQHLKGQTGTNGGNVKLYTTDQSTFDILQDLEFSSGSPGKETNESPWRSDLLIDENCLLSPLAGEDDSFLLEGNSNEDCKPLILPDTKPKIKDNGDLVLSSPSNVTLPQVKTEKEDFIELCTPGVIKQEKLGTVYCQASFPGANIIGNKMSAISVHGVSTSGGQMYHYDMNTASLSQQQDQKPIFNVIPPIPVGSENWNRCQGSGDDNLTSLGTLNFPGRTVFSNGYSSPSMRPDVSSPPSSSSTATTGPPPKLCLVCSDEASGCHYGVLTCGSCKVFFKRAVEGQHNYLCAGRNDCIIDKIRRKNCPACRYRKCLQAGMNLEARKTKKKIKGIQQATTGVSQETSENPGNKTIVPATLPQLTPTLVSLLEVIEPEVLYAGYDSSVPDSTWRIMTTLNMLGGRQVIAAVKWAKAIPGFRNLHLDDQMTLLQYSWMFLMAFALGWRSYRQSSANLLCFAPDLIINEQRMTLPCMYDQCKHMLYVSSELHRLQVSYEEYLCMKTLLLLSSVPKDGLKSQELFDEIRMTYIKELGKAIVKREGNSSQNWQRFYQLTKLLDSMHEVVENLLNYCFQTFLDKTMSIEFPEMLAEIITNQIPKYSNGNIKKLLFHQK

[7] = target: Glucocorticoid receptor (Homo sapiens) (UniProt P04150); experiment: GR-EFC Redistribution (AID 451; calls by dose curve; also: potency is read from the fitted curve at half-maximal effect); settings: CHO-K1 GR-EFC translocation, beta-gal luminescence, 2 h
Outline: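 CHO-K1 cells stably expressing nuclear-localized β-gal enzyme acceptor and GR fused C-terminally to the enzyme donor fragment; ligand-driven nuclear translocation restores β-gal by complementation. Compounds titrated up to 46 uM final, 2 h at 37 °C; luminescence read.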

[8] = target: Mitogen-activated protein kinase 10 (Mus musculus) (UniProt Q61831); experiment: JNK3 AlphaScreen Assay (AID 530; active = well fitted curve in either direction with a large enough effect, not every such curve was filed as active;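 also: kinase came from lysate of stimulated human HepG2 cells; signal reports phosphorylation of biotinylated GST-cJun 1-79 at Ser73 with 10 µM ATP; % is scaled to controls: 0 for no effect and ±100 for the full control effect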)
Outline: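 Inhibitors reduce antibody binding to phosphorylated biotin-cJun, lowering AlphaScreen luminescence. Lysates from HepG2 cells pre-activated by IL-1beta plus TNF-alpha supplied JNK3; compounds were titrated.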

[9] = target: Cytochrome P450 3A4 (Homo sapiens) (UniProt P08684); experiment: qHTS Assay for Inhibitors and Substrates of Cytochrome P450 3A4 (AID 884); also: potency is read from the fitted curve at half-maximal effect; nearly all actives have a fitted effect of over 50% in size
Cytochrome P450 3A4 (Homo sapiens), sequence (P08684 whole entry, looked up): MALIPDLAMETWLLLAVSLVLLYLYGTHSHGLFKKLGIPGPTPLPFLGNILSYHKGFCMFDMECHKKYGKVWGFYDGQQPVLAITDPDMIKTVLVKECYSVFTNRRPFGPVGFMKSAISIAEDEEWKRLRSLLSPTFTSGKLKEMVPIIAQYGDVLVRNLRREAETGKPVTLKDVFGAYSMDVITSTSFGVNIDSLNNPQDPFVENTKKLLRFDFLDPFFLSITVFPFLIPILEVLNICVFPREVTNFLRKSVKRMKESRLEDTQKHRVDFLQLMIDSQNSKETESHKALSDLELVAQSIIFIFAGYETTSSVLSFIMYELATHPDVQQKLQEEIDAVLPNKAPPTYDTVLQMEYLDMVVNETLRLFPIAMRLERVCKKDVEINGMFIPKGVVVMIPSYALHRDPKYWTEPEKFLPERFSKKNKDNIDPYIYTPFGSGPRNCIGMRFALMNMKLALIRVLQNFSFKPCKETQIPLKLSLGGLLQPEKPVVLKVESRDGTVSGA
Outline: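 20 nM human CYP3A4 with 25 uM Luciferin-PPXE (at KM) in 200 mM KPO4, preincubated 10 min with compound; NADPH regeneration started a 60 min RT reaction. Luciferin detected by luminescence, normalized to 57 uM ketoconazole as full inhibition.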

[10] = target: Cytochrome P450 3A4 (Homo sapiens) (UniProt P08684); experiment: qHTS Assay for Activators of Cytochrome P450 3A4 (AID 885); also: nearly all actives have a fitted effect of over 65% in size
Outline: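 Steps: enzyme/substrate mix dispensed; compound added, 10 min RT; NADPH regeneration solution added, 60 min RT; luciferin detection buffer stops reaction; 20 min later luminescence measured.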

[11] = target: Dual specificity protein kinase CLK4 (Homo sapiens) (UniProt Q9HAZ1); experiment: qHTS Assay for Inhibitors of CDC-like Kinase 4 (Kinase-Glo Assay) (AID 1770); also: nearly all actives have a fitted effect of over 65% in size; also: potency is read from the fitted curve at half-maximal effect
Dual specificity protein kinase CLK4 (Homo sapiens), sequence (Q9HAZ1 whole entry, looked up): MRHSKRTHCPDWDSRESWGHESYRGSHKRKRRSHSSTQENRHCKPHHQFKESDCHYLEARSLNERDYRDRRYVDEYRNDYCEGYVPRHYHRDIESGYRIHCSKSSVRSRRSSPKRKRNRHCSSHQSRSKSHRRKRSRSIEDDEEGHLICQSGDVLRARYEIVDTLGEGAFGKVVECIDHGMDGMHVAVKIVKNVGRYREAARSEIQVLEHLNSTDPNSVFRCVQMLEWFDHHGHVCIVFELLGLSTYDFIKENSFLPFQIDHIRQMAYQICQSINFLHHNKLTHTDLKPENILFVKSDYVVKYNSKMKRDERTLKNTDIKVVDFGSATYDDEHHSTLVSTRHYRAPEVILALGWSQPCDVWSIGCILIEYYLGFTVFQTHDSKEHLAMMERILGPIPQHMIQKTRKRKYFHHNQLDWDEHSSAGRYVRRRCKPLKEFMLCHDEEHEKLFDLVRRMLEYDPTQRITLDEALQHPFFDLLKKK
Outline: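 Luminescent ATP-depletion read-out (Kinase-Glo) after 4.5 h room-temperature reaction of Clk4 (25 nM final) with RS peptide (100 uM) and ATP (1 uM), pH 7.5 Tris buffer with MgCl2 and DTT.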

[12] = target: Dual specificity protein kinase CLK4 (Homo sapiens) (UniProt Q9HAZ1); experiment: qHTS Assay for Inhibitors of CDC-like Kinase 4 (ADP-Glo Assay) (AID 1771); also: nearly all actives have a fitted effect of over 70% in size; also: potency is read from the fitted curve at half-maximal effect
Outline: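 25 nM Clk4 with 100 uM RS repeat peptide and 1 uM ATP (final) in buffer with 2 mM MgCl2, 0.5 mM EGTA, 2.5 mM DTT, 0.01% Triton X-100; 1 h at room temperature; ADP-Glo luminescence for ADP formed.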

[13] = target: Dual specificity protein kinase CLK4 (Homo sapiens) (UniProt Q9HAZ1); experiment: qHTS Assay for Inhibitors of CDC-like Kinase 4 (ADP-FP Assay) (AID 1795); also: nearly all actives have a fitted effect of over 60% in size; also: potency is read from the fitted curve at half-maximal effect
Outline: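 Kinase activity was measured as ADP production using Transcreener orange tracer (4 nM) and ADP antibody (1 ug/mL) fluorescence polarization, with ADP calculated from a calibration curve. The 1 h reaction contained 6.25 nM Clk4, 1 uM ATP and 100 uM RS peptide at pH 7.5 with Mg2+.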

[14] = target: Ubiquitin carboxyl-terminal hydrolase 1 (Homo sapiens) (UniProt O94782); experiment: Inhibitors of USP1/UAF1: Pilot qHTS (AID 504865);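 also: rhodamine fluorescence freed from ubiquitin-rhodamine substrate followed over time; top concentration of the series differs between compounds; % is scaled to controls: 0 for no effect and ±100 for the full control effect; nearly all actives have a fitted effect of over 35% in size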
Ubiquitin carboxyl-terminal hydrolase 1 (Homo sapiens), sequence (O94782 whole entry, looked up): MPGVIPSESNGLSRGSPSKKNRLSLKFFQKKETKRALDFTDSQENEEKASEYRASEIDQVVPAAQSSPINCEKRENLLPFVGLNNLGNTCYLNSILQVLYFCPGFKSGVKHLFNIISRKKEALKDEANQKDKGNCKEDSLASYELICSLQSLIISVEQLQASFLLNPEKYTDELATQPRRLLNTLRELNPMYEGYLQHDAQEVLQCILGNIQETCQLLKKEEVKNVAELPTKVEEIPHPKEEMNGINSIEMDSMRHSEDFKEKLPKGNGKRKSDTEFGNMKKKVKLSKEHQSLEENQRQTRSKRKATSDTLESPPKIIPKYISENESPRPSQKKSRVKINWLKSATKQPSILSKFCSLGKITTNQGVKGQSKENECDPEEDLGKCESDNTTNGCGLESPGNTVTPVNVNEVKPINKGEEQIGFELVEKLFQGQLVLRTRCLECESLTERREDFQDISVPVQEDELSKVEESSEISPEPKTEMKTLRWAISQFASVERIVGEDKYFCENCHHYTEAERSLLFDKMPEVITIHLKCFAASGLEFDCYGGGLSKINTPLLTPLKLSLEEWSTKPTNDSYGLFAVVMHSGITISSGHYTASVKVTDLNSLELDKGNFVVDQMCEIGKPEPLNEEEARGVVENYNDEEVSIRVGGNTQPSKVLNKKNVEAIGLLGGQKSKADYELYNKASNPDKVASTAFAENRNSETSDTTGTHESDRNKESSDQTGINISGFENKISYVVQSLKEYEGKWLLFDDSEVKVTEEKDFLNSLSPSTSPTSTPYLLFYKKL
Outline: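 Deubiquitinase activity followed as kinetic rhodamine fluorescence release from 150 nM Ub-Rho. 1 nM USP1/UAF1 with compound, after 15 min room-temperature preincubation, in HEPES pH 7.8 buffer containing TCEP, EDTA, BSA and Tween-20.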

[15] = target: 3',5'-cyclic-AMP phosphodiesterase 4B (Homo sapiens) (UniProt Q07343); experiment: qHTS Assay for Inhibitors of PDE-IV (AID 607; active = well fitted activation curve with a large enough effect in the main read-out, with a control signal flat, not every such curve was filed as active; also: % of control where 0% means no effect)
Outline: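 The readout is membrane depolarisation from a cAMP-sensing CNG channel, detected with a potential dye at ex 535/em 590. Cells were HEK293-derived (endogenous PDE-IV) at 1000 cells/well, titrated up to 22.9 uM final.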

[16] = target: Cytochrome P450 2D6 (Homo sapiens) (UniProt P10635); experiment: qHTS Assay for Inhibitors and Substrates of Cytochrome P450 2D6 (AID 891); also: potency is read from the fitted curve at half-maximal effect; nearly all actives have a fitted effect of over 60% in size
Cytochrome P450 2D6 (Homo sapiens), sequence (P10635 whole entry, looked up): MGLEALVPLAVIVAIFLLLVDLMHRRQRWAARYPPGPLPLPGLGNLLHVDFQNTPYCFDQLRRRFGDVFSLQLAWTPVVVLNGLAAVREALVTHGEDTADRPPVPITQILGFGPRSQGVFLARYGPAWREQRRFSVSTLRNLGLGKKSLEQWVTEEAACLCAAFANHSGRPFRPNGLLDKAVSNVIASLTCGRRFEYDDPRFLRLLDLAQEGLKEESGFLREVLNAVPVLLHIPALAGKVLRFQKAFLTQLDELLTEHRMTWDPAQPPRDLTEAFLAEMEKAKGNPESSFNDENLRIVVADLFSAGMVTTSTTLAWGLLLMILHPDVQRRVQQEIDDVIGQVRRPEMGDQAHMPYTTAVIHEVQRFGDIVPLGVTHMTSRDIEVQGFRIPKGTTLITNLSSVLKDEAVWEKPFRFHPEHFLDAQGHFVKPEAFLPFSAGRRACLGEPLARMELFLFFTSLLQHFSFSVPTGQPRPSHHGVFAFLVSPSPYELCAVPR
Outline: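 Human CYP2D6 (5 nM) with 30 uM Luciferin-ME EGE (at Km) in 100 mM KPO4, compound preincubated 10 min, then NADPH regeneration system for 60 min at room temperature. Luciferin read by luminescence; normalized to 1.43 uM quinidine.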

[17] = target: Cytochrome P450 2C19 (Homo sapiens) (UniProt P33261); experiment: qHTS Assay for Inhibitors and Substrates of Cytochrome P450 2C19 (AID 899); also: potency is read from the fitted curve at half-maximal effect; nearly all actives have a fitted effect of over 60% in size
Cytochrome P450 2C19 (Homo sapiens), sequence (P33261 whole entry, looked up): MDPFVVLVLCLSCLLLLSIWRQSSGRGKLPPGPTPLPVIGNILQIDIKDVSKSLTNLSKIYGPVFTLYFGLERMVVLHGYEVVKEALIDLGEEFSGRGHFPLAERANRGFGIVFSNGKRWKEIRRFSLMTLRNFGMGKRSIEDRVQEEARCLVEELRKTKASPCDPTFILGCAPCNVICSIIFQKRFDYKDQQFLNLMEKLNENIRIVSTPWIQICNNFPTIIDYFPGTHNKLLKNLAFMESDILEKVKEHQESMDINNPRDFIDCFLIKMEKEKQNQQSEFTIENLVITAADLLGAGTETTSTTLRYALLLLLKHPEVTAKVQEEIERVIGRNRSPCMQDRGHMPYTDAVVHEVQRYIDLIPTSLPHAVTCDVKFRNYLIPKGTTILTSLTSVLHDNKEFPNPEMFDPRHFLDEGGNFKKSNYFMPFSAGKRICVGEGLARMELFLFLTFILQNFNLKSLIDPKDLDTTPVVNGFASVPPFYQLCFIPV
Outline: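 In 50mM KPO4, the reaction held 5nM enzyme and KM-level (10uM) Luciferin-H EGE; it ran 60 min at 37C after NADPH regeneration and a 10 min compound preincubation. Luminescence values were scaled to 57uM ketoconazole as complete inhibition.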

Structure (SMILES) | Potency [1] | activity change, negative = inhibition [2] | Potency [3] | activity change, negative = inhibition [4] | outcome [5] | Potency [6] | Potency [7] | Potency [8] | Potency [9] | outcome [10] | Potency [11] | Potency [12] | Potency [13] | Potency [14] | Potency [15] | Potency [16] | Potency [17]
CN(Cc1ccco1)c1cc(-c2ccc3c(c2)OCO3)ncn1 | > 11.4 µM | -0.29% | 0.501 µM (active) | -0.867% | inactive | > 46 µM | > 46 µM | inactive | 3.98 µM (active) | inactive | 2 µM (active) | 3.16 µM (active) | 2.51 µM (active) | inactive | – | – | –
COc1ccccc1CNc1ncncc1-c1ccccc1Cl | > 11.4 µM | -2.69% | 10 µM (active) | -21.7% | inactive | > 46 µM | > 46 µM | inactive | 0.199 µM (active) | inactive | inactive | inactive | inactive | inactive | inactive | 2 µM (active) | 1.26 µM (active)

Reference: PubChem BioAssay (NCATS)
